The values below come from PubChem BioAssay (NCATS).

Records with an inconclusive call do not appear. Activity calls are given as the source filed them. Unless noted, calls come from the whole dose curve; as a rule, active = well fitted curve in the direction sought with a large enough effect; inconclusive = small, poorly fitted or top-dose-only effect, or another doubt; inactive = no such curve, though single readings can be large; an effect the other way counts as inactive or inconclusive.

Test [1] deals with Lysosomal acid glucosylceramidase (Homo sapiens) (UniProt P04062). Nature of the test: Glucocerebrosidase-p2 (AID 348; in the data active = potency below about 10 µM; note: potency is the fitted concentration of half-maximal effect). To be noted: purified GBA, blue fluorogenic substrate, 40 min. The procedure, abridged:
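Normal human glucocerebrosidase (0.2 nM) with blue fluorogenic substrate (80 uM final) in citrate/phosphate pH 5.9 with 10mM sodium taurocholate, 0.01% tween-20; 40 min RT, NaOH/glycine stop; fluorescence Ex 365/Em 440; AC50 from a titration from 0.6 nM upwards.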

A short description of test [2]: AP1 Signaling Pathway (AID 357; active = well fitted curve in either direction with a large enough effect, not every such curve was filed as active; note: % is set by controls: 0 for no effect and ±100 for the full control effect). To be noted: ME-180 AP-1-bla reporter, EGF-induced, beta-lactamase ratio, 5 h; at 7.69 µM (top of the series) unless noted. The procedure, abridged: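 ME-180 cells with beta-lactamase reporter under AP-1 response element, stimulated with EC50 EGF; compounds tested in titration series, 5 h at 37 °C. CCF4 substrate added 2.5 h at room temperature; 460/530 nm emission ratio gave %activity and AC50.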

The target in test [3] is Cytochrome P450 1A2 (Homo sapiens) (UniProt P05177). Nature of the test: p450-cyp1a2 (AID 410; calls by dose curve; note: potency is the fitted concentration of half-maximal effect;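 for activity change, negative = inhibition: -100% = full effect of reference inhibitor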). Put shortly: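 O-Demethylation of luciferin 6' methyl ether by human CYP1A2 is monitored as luciferase luminescence. Substrate sits at Km (100uM); enzyme is 20nM. Values are scaled to 57 uM furafylline as maximal inhibition.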
A short description of test [4]: NFAT Signaling Pathway (AID 444; active = well fitted curve in either direction with a large enough effect, not every such curve was filed as active;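 note: carbachol stimulus at about its EC50 of 1 µM final; % is set by controls: 0 for no effect and ±100 for the full control effect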). To be noted: Jurkat NFAT-bla M1, carbachol, beta-lactamase ratio, 5 h; at 7.69 µM (top of the series) unless noted. The procedure, abridged:
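Jurkat cells carrying an NFAT-driven β-lactamase reporter and co-transfected muscarinic M1 receptor were treated with compound plus carbachol (1 uM final, an EC50 level) for 5 h at 37 °C. CCF4 loading followed for 1 h at RT; 460/530 nm ratio gave %activity.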

Test [5] is described as follows: Stat Signaling Pathway (AID 446; active = well fitted curve in either direction with a large enough effect, not every such curve was filed as active;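 note: ME-180 cervical cancer cells given 40 pM IL-6 alongside compound; SIE-controlled beta-lactamase reporter measured as 460/530 nm FRET emission ratio; % is set by controls: 0 for no effect and ±100 for the full control effect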). Particulars: ME-180 (cervical carcinoma) SIE beta-lactamase reporter, IL-6 stimulated, 5 h; at 7.69 µM (top of the series) unless noted. Put shortly: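 Normalization used AC90 stimulation (300 pM IL-6) and AC90 inhibition (125 nM pan-JAK inhibitor at 40 pM IL-6). The underlying signal is SIE-driven beta-lactamase in ME-180 cells after 5 h IL-6 exposure with compound.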

In test [6] the target is Glucocorticoid receptor (Homo sapiens) (UniProt P04150). Nature of the test: GR-GFP Redistribution (AID 450;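 active = compounds whose dose series gives a full or clear partial fitted curve of increased nuclear translocation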; note: potency is the fitted concentration of half-maximal effect). Particulars: U2OS GR-GFP nuclear translocation, laser cytometry, 2 h.
The target is the same in test [7]. Nature of the test: GR-EFC Redistribution (AID 451; calls by dose curve; note: potency is the fitted concentration of half-maximal effect). To be noted: CHO-K1 GR-EFC translocation, beta-gal luminescence, 2 h. The procedure, abridged:
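CHO-K1 cells stably expressing nuclear-localized β-gal enzyme acceptor and GR fused C-terminally to the enzyme donor fragment; ligand-driven nuclear translocation restores β-gal by complementation. Compounds titrated up to 46 uM final, 2 h at 37 °C; luminescence read.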

The target in test [8] is Mitogen-activated protein kinase 10 (Mus musculus) (UniProt Q61831). Nature of the test: JNK3 AlphaScreen Assay (AID 530; active = well fitted curve in either direction with a large enough effect, not every such curve was filed as active;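 note: kinase came from lysate of stimulated human HepG2 cells; signal reports phosphorylation of biotinylated GST-cJun 1-79 at Ser73 with 10 µM ATP; % is set by controls: 0 for no effect and ±100 for the full control effect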). The procedure, abridged:
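Phosphorylation of biotinylated GST-cJun(1-79) at Ser73 is measured by AlphaScreen proximity luminescence. Enzyme is JNK3 in HepG2 lysates activated with interleukin-1beta and tumor necrosis factor alpha; ATP is 10 uM final.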

In test [9] the target is 3',5'-cyclic-AMP phosphodiesterase 4B (Homo sapiens) (UniProt Q07343). Nature of the test: qHTS Assay for Inhibitors of PDE-IV (AID 607; active = well fitted activation curve with a large enough effect in the main read-out, with a control signal flat, not every such curve was filed as active; note: % of control where 0% means no effect). Put shortly:
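HEK293 ACTOne cells with CNG channel (1000/well), endogenous PDE4; membrane potential dye, compounds up to 22.9 uM final. Fluorescence Ex 535/Em 590; RO 20-1724 (100 uM final) as reference.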

Test [10] can be described thus: qHTS Assay for Lipid Storage Modulators (AID 1519; calls by dose curve). Particulars: Drosophila S3 cells, BODIPY lipid droplet/cell ratio, laser cytometry, cells loaded with oleic acid; for activity change, negative = inhibition: at 57.5 µM (top of the series). Put shortly: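 Cells seeded at 5,000 per well were treated with compounds over a concentration series and loaded with oleic acid (400 uM, as added). Lipid droplet fluorescence (488 nm excitation, 500-530 nm channel) was read by laser-scanning cytometry and normalized to 20 uM Triacsin C.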
(Quantitative high-throughput screening tests each substance at several concentrations.)

For test [11], the target named is Dual specificity protein kinase CLK4 (Homo sapiens) (UniProt Q9HAZ1). Nature of the test: qHTS Assay for Inhibitors of CDC-like Kinase 4 (ADP-Glo Assay) (AID 1771). Note: nearly all actives have a fitted effect of over 70% in size. Note: potency is the fitted concentration of half-maximal effect. The procedure, abridged:
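Compounds are pin-transferred onto substrate mix (100 uM RS peptide, 1 uM ATP), then 25 nM Clk4 is added. After 1 hr at room temperature, ADP-Glo reagent runs 45 min, detection reagent 30 min, then luminescence is read.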

For test [12] the target is unchanged. Nature of the test: qHTS Assay for Inhibitors of CDC-like Kinase 4 (ADP-FP Assay) (AID 1795). Note: nearly all actives have a fitted effect of over 60% in size. Note: potency is the fitted concentration of half-maximal effect. The procedure, abridged: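 Recombinant human Clk4 (6.25 nM) phosphorylated RS repeat peptide (100 uM) with 1 uM ATP in Tris pH 7.5/MgCl2/EGTA/DTT/Triton buffer for one hour. ADP was quantified by Transcreener competitive fluorescence polarization against an ADP calibration curve.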

Test [13] has as its target Ubiquitin carboxyl-terminal hydrolase 1 (Homo sapiens) (UniProt O94782). Nature of the test: Inhibitors of USP1/UAF1: Pilot qHTS (AID 504865).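 Note: rhodamine fluorescence freed from ubiquitin-rhodamine substrate followed over time; top concentration of the series differs between compounds; % is set by controls: 0 for no effect and ±100 for the full control effect; nearly all actives have a fitted effect of over 35% in size.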 Put shortly: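 USP1/UAF1 complex (1nM) preincubated with compound 15 min at room temperature, then Ub-Rho substrate (150nM final) added. Fluorescence read kinetically at 480/540 nm, 6 reads every 60 seconds. Buffer: 50mM HEPES pH 7.8, 0.5mM EDTA, 0.1 mg/ml BSA, 1mM TCEP, 0.01% Tween-20.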

A short description of test [14]: Primary qHTS for small molecule stabilizers of the endoplasmic reticulum resident proteome: Secreted ER Calcium Modulated Protein (SERCaMP) assay (AID 1508630). Note: % is set by controls: 0 for no effect and ±100 for the full control effect. The procedure, abridged:
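The SH-SY5Y reporter protocol was run at 3 concentrations up to 38.3 uM (primary) or 11 concentrations (follow-up): 16 h compound, 100 nM thapsigargin for 4 h, then extracellular luciferase luminescence.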

Test [15] addresses Cytochrome P450 3A4 (Homo sapiens) (UniProt P08684). Nature of the test: qHTS Assay for Activators of Cytochrome P450 3A4 (AID 885). Note: nearly all actives have a fitted effect of over 65% in size. Put shortly: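 Human CYP3A4 dealkylates Luciferin-PPXE to luciferin, which luciferase detection converts to light. Substrate was at its KM (25uM), buffer 200mM KPO4, reaction 60 min at RT.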
[16] abbreviates: measured here: cell count channel max response.
The mark [17] stands for this setting: measured here: lipid channel max response.

3',5'-cyclic-AMP phosphodiesterase 4B (Homo sapiens), sequence (Q07343 whole entry, looked up): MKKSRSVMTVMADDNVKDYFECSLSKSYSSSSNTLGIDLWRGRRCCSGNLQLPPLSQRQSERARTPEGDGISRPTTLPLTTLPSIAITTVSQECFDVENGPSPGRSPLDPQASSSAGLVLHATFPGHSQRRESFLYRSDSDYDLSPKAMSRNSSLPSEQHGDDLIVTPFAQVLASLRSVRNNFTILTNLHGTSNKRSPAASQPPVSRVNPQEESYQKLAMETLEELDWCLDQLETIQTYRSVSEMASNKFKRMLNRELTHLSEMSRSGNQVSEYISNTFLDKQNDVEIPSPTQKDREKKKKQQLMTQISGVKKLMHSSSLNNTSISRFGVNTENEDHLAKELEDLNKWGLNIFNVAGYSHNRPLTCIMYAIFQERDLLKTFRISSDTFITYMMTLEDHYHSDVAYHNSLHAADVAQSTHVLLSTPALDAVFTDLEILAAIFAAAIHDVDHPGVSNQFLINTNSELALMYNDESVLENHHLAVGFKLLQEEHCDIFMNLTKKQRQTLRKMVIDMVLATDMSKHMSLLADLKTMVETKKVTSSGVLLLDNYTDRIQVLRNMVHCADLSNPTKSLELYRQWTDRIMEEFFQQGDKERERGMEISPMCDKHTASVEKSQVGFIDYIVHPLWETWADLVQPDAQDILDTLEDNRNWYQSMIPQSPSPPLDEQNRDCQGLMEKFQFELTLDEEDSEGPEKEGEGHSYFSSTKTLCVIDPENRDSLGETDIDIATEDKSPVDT
Lysosomal acid glucosylceramidase (Homo sapiens), sequence (P04062 whole entry, looked up): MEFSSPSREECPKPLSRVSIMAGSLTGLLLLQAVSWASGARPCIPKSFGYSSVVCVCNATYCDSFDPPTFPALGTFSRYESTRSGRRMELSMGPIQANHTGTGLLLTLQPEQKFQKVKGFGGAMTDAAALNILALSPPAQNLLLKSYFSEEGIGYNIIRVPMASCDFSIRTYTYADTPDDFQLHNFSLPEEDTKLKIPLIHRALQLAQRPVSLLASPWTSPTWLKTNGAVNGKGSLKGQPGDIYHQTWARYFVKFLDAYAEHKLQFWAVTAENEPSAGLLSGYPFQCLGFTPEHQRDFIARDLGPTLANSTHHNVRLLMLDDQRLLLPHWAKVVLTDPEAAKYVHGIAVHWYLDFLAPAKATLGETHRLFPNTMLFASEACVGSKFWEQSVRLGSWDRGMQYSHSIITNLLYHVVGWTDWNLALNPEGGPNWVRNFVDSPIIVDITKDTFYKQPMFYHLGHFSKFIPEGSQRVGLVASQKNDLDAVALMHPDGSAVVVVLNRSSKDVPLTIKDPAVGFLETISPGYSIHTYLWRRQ
Dual specificity protein kinase CLK4 (Homo sapiens), sequence (Q9HAZ1 whole entry, looked up): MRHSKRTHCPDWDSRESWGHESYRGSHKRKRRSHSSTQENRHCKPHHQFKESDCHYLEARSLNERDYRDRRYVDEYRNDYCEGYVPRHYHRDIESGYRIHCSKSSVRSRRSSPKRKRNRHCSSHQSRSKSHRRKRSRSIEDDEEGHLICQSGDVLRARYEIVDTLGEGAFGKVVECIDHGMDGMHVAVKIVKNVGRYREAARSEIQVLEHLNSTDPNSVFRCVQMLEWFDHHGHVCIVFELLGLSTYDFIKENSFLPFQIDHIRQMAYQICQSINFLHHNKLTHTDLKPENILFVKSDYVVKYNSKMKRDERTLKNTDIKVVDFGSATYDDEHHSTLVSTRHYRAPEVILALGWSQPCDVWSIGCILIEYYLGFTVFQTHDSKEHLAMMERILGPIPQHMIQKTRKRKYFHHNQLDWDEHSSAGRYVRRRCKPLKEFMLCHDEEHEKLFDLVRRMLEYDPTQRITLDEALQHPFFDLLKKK
Cytochrome P450 1A2 (Homo sapiens), sequence (P05177 whole entry, looked up): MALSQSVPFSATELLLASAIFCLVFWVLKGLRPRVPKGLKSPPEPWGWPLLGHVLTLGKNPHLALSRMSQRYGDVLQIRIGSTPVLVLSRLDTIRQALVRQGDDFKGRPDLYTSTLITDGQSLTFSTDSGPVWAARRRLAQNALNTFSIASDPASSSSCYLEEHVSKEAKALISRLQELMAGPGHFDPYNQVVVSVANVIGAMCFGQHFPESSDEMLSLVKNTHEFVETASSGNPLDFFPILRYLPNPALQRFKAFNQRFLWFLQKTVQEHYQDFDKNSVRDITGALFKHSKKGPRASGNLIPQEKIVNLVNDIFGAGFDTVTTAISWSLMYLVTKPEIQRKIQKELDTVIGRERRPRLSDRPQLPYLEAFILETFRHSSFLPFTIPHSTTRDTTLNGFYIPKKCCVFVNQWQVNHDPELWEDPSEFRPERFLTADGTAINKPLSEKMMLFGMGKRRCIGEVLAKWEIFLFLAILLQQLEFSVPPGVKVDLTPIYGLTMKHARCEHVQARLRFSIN
Ubiquitin carboxyl-terminal hydrolase 1 (Homo sapiens), sequence (O94782 whole entry, looked up): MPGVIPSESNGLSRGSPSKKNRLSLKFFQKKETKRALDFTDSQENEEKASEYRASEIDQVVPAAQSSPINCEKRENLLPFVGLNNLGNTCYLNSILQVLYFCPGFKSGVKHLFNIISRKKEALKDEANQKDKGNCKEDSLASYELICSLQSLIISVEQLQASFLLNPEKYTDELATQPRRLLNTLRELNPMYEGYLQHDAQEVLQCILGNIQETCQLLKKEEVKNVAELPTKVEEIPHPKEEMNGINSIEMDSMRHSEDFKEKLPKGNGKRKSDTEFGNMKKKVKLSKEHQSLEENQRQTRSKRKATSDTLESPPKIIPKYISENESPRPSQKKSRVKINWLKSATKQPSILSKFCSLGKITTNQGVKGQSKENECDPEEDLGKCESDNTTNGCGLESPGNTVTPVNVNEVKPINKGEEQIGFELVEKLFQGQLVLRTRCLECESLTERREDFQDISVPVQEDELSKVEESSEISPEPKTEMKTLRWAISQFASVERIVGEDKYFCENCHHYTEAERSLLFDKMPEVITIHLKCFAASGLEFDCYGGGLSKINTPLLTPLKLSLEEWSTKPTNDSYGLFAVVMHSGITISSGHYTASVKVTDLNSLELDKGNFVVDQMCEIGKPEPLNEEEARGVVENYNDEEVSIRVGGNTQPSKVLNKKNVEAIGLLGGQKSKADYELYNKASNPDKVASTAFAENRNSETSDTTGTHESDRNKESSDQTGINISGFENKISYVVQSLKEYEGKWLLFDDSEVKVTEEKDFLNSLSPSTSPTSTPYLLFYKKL
Glucocorticoid receptor (Homo sapiens), sequence (P04150 whole entry, looked up): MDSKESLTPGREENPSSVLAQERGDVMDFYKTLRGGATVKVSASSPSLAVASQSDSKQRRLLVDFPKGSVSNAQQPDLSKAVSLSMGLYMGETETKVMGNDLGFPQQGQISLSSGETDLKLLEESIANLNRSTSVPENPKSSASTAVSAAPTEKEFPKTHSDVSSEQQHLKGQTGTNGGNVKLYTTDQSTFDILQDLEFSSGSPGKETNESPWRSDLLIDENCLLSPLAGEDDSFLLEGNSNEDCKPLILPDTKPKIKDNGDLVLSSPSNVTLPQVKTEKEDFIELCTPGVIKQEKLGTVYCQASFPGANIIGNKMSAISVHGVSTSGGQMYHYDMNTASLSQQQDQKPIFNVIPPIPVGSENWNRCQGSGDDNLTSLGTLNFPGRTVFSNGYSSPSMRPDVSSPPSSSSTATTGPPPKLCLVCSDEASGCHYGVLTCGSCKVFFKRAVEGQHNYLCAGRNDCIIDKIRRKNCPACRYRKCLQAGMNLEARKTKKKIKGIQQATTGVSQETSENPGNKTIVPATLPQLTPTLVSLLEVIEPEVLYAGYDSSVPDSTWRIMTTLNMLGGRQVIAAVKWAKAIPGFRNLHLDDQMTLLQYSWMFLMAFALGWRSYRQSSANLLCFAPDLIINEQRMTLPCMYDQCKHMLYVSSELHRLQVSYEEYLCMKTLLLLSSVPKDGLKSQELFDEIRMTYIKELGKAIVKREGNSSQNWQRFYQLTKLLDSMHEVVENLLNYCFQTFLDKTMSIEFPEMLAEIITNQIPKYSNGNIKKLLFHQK
Cytochrome P450 3A4 (Homo sapiens), sequence (P08684 whole entry, looked up): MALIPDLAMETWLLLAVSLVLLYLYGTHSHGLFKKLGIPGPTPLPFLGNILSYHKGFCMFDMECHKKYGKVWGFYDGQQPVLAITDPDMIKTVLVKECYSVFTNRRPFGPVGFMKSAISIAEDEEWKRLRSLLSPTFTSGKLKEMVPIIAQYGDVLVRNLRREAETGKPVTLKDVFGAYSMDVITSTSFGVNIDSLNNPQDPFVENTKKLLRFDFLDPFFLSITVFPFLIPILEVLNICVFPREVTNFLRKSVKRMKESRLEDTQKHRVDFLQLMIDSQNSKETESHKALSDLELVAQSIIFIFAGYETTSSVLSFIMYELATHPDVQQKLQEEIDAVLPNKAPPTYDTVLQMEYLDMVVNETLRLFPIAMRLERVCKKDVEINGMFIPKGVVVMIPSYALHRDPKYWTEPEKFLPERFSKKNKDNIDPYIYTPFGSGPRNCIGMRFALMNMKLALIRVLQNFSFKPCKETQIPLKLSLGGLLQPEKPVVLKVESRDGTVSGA

Turning to `COc1ccc(-c2nc3cnc(N4CCOCC4)nc3n(C[C@H]3CCCO3)c2=O)cc1`, the Potency was > 11.4 µM (inactive) in test [1], 5.01 µM (active) in test [3], > 9.22 µM (inactive) in test [6] and > 46 µM (inactive) in test [7]. Also, the activity change, negative = inhibition was 8.17% (inactive) in [2], 15.8% (inactive) in [4] and 1.98% (inactive) in test [10]. For the same compound, the activity, negative = inhibition in test [5] was 9.41% (inactive). Moreover, in test [8], the outcome was inactive. Also, the Potency entry in [9], in test [11], in [12], in test [13] and in test [14] was “inactive” each time. The figures for the max response in test [10] (setting [16]) and in [10] (setting [17]) were 4.58% and 6.82%, respectively.

With `COc1cccc(-c2ccc3ncnc(NCc4ccccc4)c3c2)c1`, the Potency in test [6] was > 46 µM (inactive); in test [7], > 46 µM (inactive); in test [11] it was 2.24 µM (active); in test [12] it was 0.794 µM (active). For the same compound, the compound was classed as inactive in test [8]. The Potency result in [9], in test [13] and in [14] was “inactive” in each case. Moreover, the activity change, negative = inhibition in test [10] is -5.64% (inactive). Further, the max response in test [10] (setting [16]) was -2.9%; in test [10] (setting [17]) it was -10.2%.

In the case of `Cc1cnc(CNc2ncncc2-c2c(C)noc2C)cn1`, the Potency in test [1] was > 11.4 µM (inactive); in test [6], > 46 µM (inactive); in test [7], > 46 µM (inactive). The activity change, negative = inhibition is 5.13% (inactive) in [2], 1.67% (inactive) in test [4] and 5.43% (inactive) in [10]. In addition, the Potency entry in test [3], in test [9], in [15], in test [11], in [12] and in test [13] was “inactive” each time. The Potency result in [14] was “inactive”. The activity, negative = inhibition in test [5] was -8% (inactive). In addition, the compound was classed as inactive in [8]. Moreover, the max response is 31% in test [10] (setting [16]) and 35% in test [10] (setting [17]).

With `Cc1noc(C)c1-c1ccc2ncnc(NC3CCNCC3)c2c1`, the Potency in test [1] was > 11.4 µM (inactive); in test [3], 31.6 µM (active); in [6], > 46 µM (inactive); in test [7], > 46 µM (inactive); in [11] it was 25.1 µM (active). Besides, the results for the activity change, negative = inhibition in test [2], in test [4] and in [10] were 17.3% (inactive), -27.4% (inactive) and 2.83% (inactive), respectively. In [5], the activity, negative = inhibition is 10.3% (inactive). The outcome in [8] was inactive. The Potency result in test [9], in test [13] and in [14] was “inactive” in each case. Besides, the results for the max response in test [10] (setting [16]) and in test [10] (setting [17]) were 3.61% and 2.68%, respectively.

Turning to `CCNc1ncc2nc(-c3ccc(OC)cc3)c(=O)n(CCOC)c2n1`, the activity change, negative = inhibition was -6.96% (inactive) in [2], 6.8% (inactive) in test [4] and 4.42% (inactive) in test [10]. In test [5], the activity, negative = inhibition is -11.3% (inactive). Besides, the values for the Potency in test [6] and in test [7] were > 9.22 µM (inactive) and > 46 µM (inactive), respectively. The outcome in [8] was inactive. Besides, the Potency entry in test [9], in test [15], in test [11], in test [12], in [13] and in [14] was “inactive” each time. Moreover, the max response in test [10] (setting [16]) stood at 20.7%; in test [10] (setting [17]) it was 27.3%.

Turning to `COc1ccccc1-c1ccc2ncnc(NC3CCNCC3)c2c1`, the values for the Potency in test [1], in test [6] and in test [7] were > 11.4 µM (inactive), > 46 µM (inactive) and > 46 µM (inactive), respectively. Moreover, the activity change, negative = inhibition in test [2] is 2.47% (inactive); in [4], 5.17% (inactive); in [10] it was 4.79% (inactive). Moreover, the activity, negative = inhibition in test [5] is 3.74% (inactive). Moreover, the outcome in [8] was inactive. Also, the Potency result in test [9], in test [11], in [12], in [13] and in test [14] was “inactive” each time. For the same compound, the figures for the max response in test [10] (setting [16]) and in test [10] (setting [17]) were 10.6% and 12.3%, respectively.
